PubChem BioAssay (NCATS)
Values joined by “and” are separate entries in the source; they are usually repeats but may differ in a detail not shown here. Equal entries are not always repeated. Results filed as inconclusive are left out. Entries that show only a call come without a potency. A number with no mark means an inactive call. Active and inactive are the calls of the source. Calls follow the shape of the dose curve; as a rule, active = well fitted curve in the direction sought with a large enough effect; inconclusive = small, poorly fitted or top-dose-only effect, or another doubt; inactive = no such curve, though single readings can be large; an effect the other way counts as inactive or inconclusive.

What was measured:
CRL-7250 = normal cell line; assay: Cytotoxic Profiling of Annotated Libraries Using Quantitative High-Throughput Screening (AID 1296008); settings: Five cell lines viability, CellTiter-Glo ATP luminescence, 48-72 h; max response: active compounds read low; also: nearly all actives have a fitted effect of over 60% in size; also: potency is read from the fitted curve at half-maximal effect
Outline: (§1)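 Cells exposed to compounds for 48 or 72 hr at 37 degrees Celsius. Viability read as ATP-coupled luminescence with CellTiter-Glo after 10 min at room temperature.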

HEK293 = assay: as above; settings: Five cell lines viability, CellTiter-Glo ATP luminescence, 48-72 h; max response: active compounds read low
Outline: as §1

HaCat [1] = assay: as above; settings: Five cell lines viability, CellTiter-Glo ATP luminescence, 48-72 h; max response: active compounds read low
Outline: as §1

KB-3-1 = assay: as above; settings: Five cell lines viability, CellTiter-Glo ATP luminescence, 48-72 h; max response: active compounds read low
Outline: as §1

NIH3T3 [2] = assay: as above; settings: Five cell lines viability, CellTiter-Glo ATP luminescence, 48-72 h; max response: active compounds read low
Outline: as §1

HACAT [3] = assay: qHTS assay to identify novel small-molecules to repurpose for Merkel cell carcinoma treatment (AID 1296009); settings: MCC and control cell lines, CellTiter-Glo viability, 72 h; at 44.8 µM (top of the series) unless noted; also: nearly all actives have a fitted effect of over 60% in size; also: potency is read from the fitted curve at half-maximal effect
Outline: (§2)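 Cells were treated for 72 hr at 37 degree celsius with compounds in 8- or 11-point dose response. Viability was read by CellTiter-Glo luminescence, normalized to no-cell (cytotoxicity) and DMSO controls.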

MCC-13 = assay: as above; settings: MCC and control cell lines, CellTiter-Glo viability, 72 h; series mostly up to 46 µM
Outline: as §2

MCC-26 = assay: as above; settings: MCC and control cell lines, CellTiter-Glo viability, 72 h; series mostly up to 46 µM
Outline: as §2

MKL-1 = assay: as above; settings: MCC and control cell lines, CellTiter-Glo viability, 72 h; series mostly up to 46 µM
Outline: as §2

NIH3T3 [4] = assay: as above; settings: MCC and control cell lines, CellTiter-Glo viability, 72 h; series mostly up to 44.8 µM
Outline: as §2

UISO = assay: as above; settings: MCC and control cell lines, CellTiter-Glo viability, 72 h; series mostly up to 46 µM
Outline: as §2

WaGa = assay: as above; settings: MCC and control cell lines, CellTiter-Glo viability, 72 h; series mostly up to 46 µM
Outline: as §2

MKL-2 = assay: as above; settings: MCC and control cell lines, CellTiter-Glo viability, 72 h; series mostly up to 46 µM
Outline: as §2

HEK293T = assay: as above; settings: MCC and control cell lines, CellTiter-Glo viability, 72 h; at 44.8 µM (top of the series) unless noted
Outline: as §2

Es-2 = assay: Primary qHTS to identify gynecologic anti-cancer compounds using libraries of approved drugs and bioactive compounds (AID 1345084); settings: Gynecologic cancer cell panel viability, ATPlite luminescence, 48 h; series mostly up to 57.5 µM; also: nearly all actives have a fitted effect of over 55% in size
Outline: (§3)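 Cells, 1,000 per well, plated 16 h, then exposed 48 h at 37 C to compounds. Viability by ATPlite luminescence after 15 min at room temperature.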

HeLa = assay: as above; settings: Gynecologic cancer cell panel viability, ATPlite luminescence, 48 h; series mostly up to 57.5 µM
Outline: as §3

NC(N)=Nc1nc(CSCCC(N)=NS(N)(=O)=O)cs1
max response (CRL-7250): -0.357% | max response (HEK293): -1.73% | outcome (HaCat [1]): inactive | max response (KB-3-1): 6.28% | outcome (NIH3T3 [2]): inactive | outcome (HACAT [3]): inactive | Potency (MCC-13): inactive | Potency (MCC-26): inactive | Potency (MKL-1): inactive | Potency (NIH3T3 [4]): inactive | Potency (UISO): inactive

CN[C@@H]1[C@@H](O)[C@@H](O[C@@H]2[C@@H](O)[C@H](O[C@H]3O[C@H](CN)[C@@H](O)[C@H](O)[C@@H]3O)[C@@H](N)C[C@@H]2NC(=O)[C@@H](O)CN)OC[C@]1(C)O
outcome (CRL-7250): inactive | max response (HEK293): 3.66% | outcome (HaCat [1]): inactive | max response (KB-3-1): 1.73% | outcome (NIH3T3 [2]): inactive | outcome (HACAT [3]): inactive | Potency (MCC-13): inactive | Potency (MCC-26): inactive | Potency (MKL-1): inactive | Potency (NIH3T3 [4]): inactive | Potency (UISO): inactive | Potency (WaGa): inactive

CN1[C@H]2CC[C@H]1CC(OC(=O)c1c[nH]c3ccccc13)C2 (stereo partly drawn)
max response (CRL-7250): -1.18% | max response (HEK293): -1.65% | outcome (HaCat [1]): inactive | max response (KB-3-1): 6.19% | outcome (NIH3T3 [2]): inactive | outcome (HACAT [3]): inactive | Potency (MCC-13): inactive | Potency (MKL-1): inactive | Potency (MKL-2): inactive | Potency (NIH3T3 [4]): inactive | Potency (UISO): inactive | Potency (WaGa): inactive

CC1C(=O)OC2C(O)C34C5CC(C(C)(C)C)C36C(OC(=O)C6O)OC4(C(=O)O5)C12O (stereo not drawn)
outcome (CRL-7250): inactive | max response (HEK293): -2.56% | outcome (HaCat [1]): inactive | outcome (KB-3-1): inactive | max response (NIH3T3 [2]): -22.7% | outcome (HACAT [3]): inactive | Potency (MCC-13): inactive | Potency (MCC-26): inactive | Potency (MKL-1): inactive | Potency (UISO): inactive

CCC(c1ccc(O)cc1)C(CC)c1ccc(O)cc1 (stereo not drawn)
outcome (CRL-7250): inactive | max response (HEK293): -1.04% | outcome (HaCat [1]): inactive | max response (KB-3-1): 9.65% | outcome (NIH3T3 [2]): inactive | outcome (HACAT [3]): inactive | Potency (MCC-13): inactive | Potency (MCC-26): inactive | Potency (MKL-1): inactive | Potency (MKL-2): inactive | Potency (NIH3T3 [4]): inactive | Potency (UISO): inactive

N#CC(c1ccc(Cl)cc1)c1c(Cl)cc(-n2ncc(=O)[nH]c2=O)cc1Cl (stereo not drawn)
max response (CRL-7250): -3.43% | max response (HEK293): -4.97% | outcome (HaCat [1]): inactive | max response (KB-3-1): 0.338% | max response (NIH3T3 [2]): -0.315% | outcome (HACAT [3]): inactive | Potency (MCC-13): inactive | Potency (UISO): inactive | Potency (WaGa): 13.2 µM (active)

Cc1cc(NC(=O)Nc2ccc(N(C)C)cc2)c2cc(F)cc(F)c2n1
outcome (CRL-7250): inactive | Potency (HEK293): 14.8 µM (active) | outcome (HaCat [1]): inactive | outcome (KB-3-1): inactive | outcome (NIH3T3 [2]): inactive | outcome (HACAT [3]): inactive | Potency (MCC-13): inactive | Potency (MCC-26): inactive | Potency (MKL-1): inactive | Potency (MKL-2): inactive | Potency (NIH3T3 [4]): inactive | Potency (UISO): inactive | Potency (WaGa): inactive

CC(C)(CO)[C@@H](O)C(=O)NCCC(=O)O
max response (CRL-7250): 0.71% | outcome (HEK293): inactive | outcome (HaCat [1]): inactive | max response (KB-3-1): 1.6% and 8.68% | max response (NIH3T3 [2]): -2.4% | outcome (HACAT [3]): inactive | outcome (HEK293T): inactive | Potency (MCC-13): inactive | Potency (MCC-26): inactive | Potency (MKL-1): inactive | Potency (MKL-2): inactive | Potency (UISO): inactive | Potency (WaGa): inactive

COc1cc([C@H]2Oc3cc([C@H]4Oc5cc(O)cc(O)c5C(=O)[C@H]4O)ccc3O[C@H]2CO)ccc1O
outcome (CRL-7250): inactive | max response (HEK293): -13.7% | outcome (HaCat [1]): inactive | max response (KB-3-1): -0.459% | max response (NIH3T3 [2]): 0.0248% | outcome (HACAT [3]): inactive | Potency (MCC-13): inactive | Potency (MCC-26): inactive | Potency (MKL-1): inactive | Potency (UISO): inactive | Potency (WaGa): inactive

O=C(Nc1ccccc1)Nc1ccc(-c2ccc(C(=O)[C@H]3CCC[C@H]3C(=O)O)cc2)cc1
outcome (CRL-7250): inactive | max response (HEK293): -0.566% | outcome (HaCat [1]): inactive | max response (KB-3-1): 9.29% | max response (NIH3T3 [2]): 3.03% | outcome (HACAT [3]): inactive | Potency (MCC-13): inactive | Potency (MCC-26): inactive | Potency (MKL-1): inactive | Potency (MKL-2): inactive | Potency (UISO): inactive | Potency (WaGa): inactive

CC=C(C(=CC)c1ccc(O)cc1)c1ccc(O)cc1
max response (CRL-7250): -2.03% | max response (HEK293): -14% | outcome (HaCat [1]): inactive | max response (KB-3-1): -8.73% | max response (NIH3T3 [2]): -13.5% | outcome (HACAT [3]): inactive | Potency (MCC-13): inactive | Potency (MKL-1): inactive | Potency (MKL-2): inactive | Potency (UISO): inactive | Potency (WaGa): inactive

CC[C@H](NC(=O)[C@H](C)NC)C(=O)N1C[C@@H](O)C[C@H]1Cc1c(-c2[nH]c3cc(F)ccc3c2C[C@H]2C[C@H](O)CN2C(=O)[C@H](CC)NC(=O)[C@H](C)NC)[nH]c2cc(F)ccc12
outcome (CRL-7250): inactive | max response (HEK293): 1% | outcome (HaCat [1]): inactive | outcome (KB-3-1): inactive | outcome (NIH3T3 [2]): inactive | outcome (HACAT [3]): inactive | Potency (MCC-13): inactive | Potency (MCC-26): inactive | Potency (NIH3T3 [4]): inactive | Potency (UISO): inactive

N#Cc1c(N(CC(=O)O)CC(=O)O)sc(C(=O)O)c1CC(=O)O
outcome (CRL-7250): inactive | outcome (HEK293): inactive | outcome (HaCat [1]): inactive | max response (KB-3-1): -1.51% | max response (NIH3T3 [2]): -3.52% | outcome (HACAT [3]): inactive | outcome (HEK293T): inactive | Potency (MCC-13): inactive | Potency (MCC-26): inactive | Potency (MKL-1): inactive | Potency (UISO): inactive | Potency (WaGa): inactive

O=c1[nH]nc(OCCCc2ccc(Cl)cc2)c(NCc2cccnc2)c1Br
Potency (CRL-7250): 6.51 µM (active) | Potency (HEK293): 3.32 µM (active) and 7.31 µM (active) | Potency (HaCat [1]): 20.9 µM (active) | max response (KB-3-1): 3.09% | max response (NIH3T3 [2]): 1.68% and -21.7% | Potency (MCC-26): inactive | Potency (MKL-1): 23.5 µM (active) | Potency (MKL-2): 14.8 µM (active) | Potency (Es-2): inactive | Potency (HeLa): inactive

CCC=CC[C@H]1C(=O)CC[C@@H]1CC(=O)OC
max response (CRL-7250): -0.832% | max response (HEK293): 3.57% | outcome (HaCat [1]): inactive | outcome (KB-3-1): inactive | outcome (HACAT [3]): inactive | Potency (MCC-13): inactive | Potency (MKL-1): inactive | Potency (MKL-2): inactive | Potency (UISO): inactive | Potency (WaGa): inactive
